Molecules are shown by their SMILES. “And” between values parts separate entries of the source, which are not always exact repeats. Identical values can stand only once. Some structures have more than one record in an assay (separate samples or runs), and their calls can disagree. The source made the active and inactive calls. How the source made its calls: active means hit-call score of the fitted dose curve at least 0.9, where 1 is the maximum; inactive means score below 0.9.

One may read the AC50 as the concentration giving half of the maximal activity seen.

Read-out in this assay: Early growth response protein 1 (EGR1) transcription factor, EGR1 (gene 1958)
The assay can be described thus: LTEA_HepaRG_EGR1: Life Technologies and Expression Analysis (LTEA) Assay for Early growth response protein 1 (EGR1) transcription factor using HepaRG (AID 2283490). The conditions noted are these: mRNA level, 48 h; actives raise or lower the signal. On the procedure:
LTEA_HepaRG is a cell based, multiplexed-readout assay that uses HepaRG, a human liver cell line, with measurements taken at 48 hours after chemical dosing on a 96-well plate.LTEA_HepaRG_EGR1 is one of 102 assay component(s) measured in the LTEA HepaRG cell culture assay. It is a marker of Cell proliferation, survival, death.Data from the assay component LTEA_HepaRG_EGR1 was analyzed into 1 endpoint. This assay endpoint, LTEA_HepaRG_EGR1, was analyzed with bidirectional fitting relative to DMSO as the negative control and baseline of activity. Using a type of inducible reporter, measures of mRNA induction for gain or loss-of-signal activity can be used to understand regulation of transcription factor activity. To generalize the intended target to other relatable targets, this assay endpoint is annotated to the dna binding intended target family, where the subfamily is zinc finger.
A total of 1060 chemcials from the ToxCast library were tested in eight-point concentration-response experiments. Cell culture and cytotoxicity assays were conducted at Thermo Fisher Scientific's Custom Services facility (Madison, WI). A single lot of human HepaRG cells (Thermo Fisher Scientific, Frederick, MD) was used for the cell culture experiments. 96-well format collagen type I coated plates of human HepaRG cells were prepared using established methods. Briefly, cryopreserved HepaRG cells were thawed, plated at a density of approximately 100,000 cells/well in HepaRG Thaw, Plate, and General Purpose media (HPRG770, Thermo Fisher Scientific), and incubated for 48 hours. 0.5% DMSO was selected as vehicle control to balance the requisite need of DMSO in HepaRG cultures to maintain differentiation (for example, baseline metabolism, proportions of hepatocytes vs. cholangiocytes), while enabling further hepatic receptor pathway activation (for example, PXR and CAR) in response to chemical exposure. 48 hours after plating, the culture medium was replaced with HepaRG Serum-Free Incudtion Media. Cells were exposed to each test chemical in duplicate and maintained in CO2 incubators for another 48 hours. Chemical plates were thawed to room temperature and 200x concentrations of treatment groups were prepared. 8-point conentration-reponse curves were made with the highest exposure at 100 uM, followed by half-log dilutions, all in 0.5% DMSO. Each test plate contained variouse controls, induction positive controls (1mM phenobarbital), cytotoxicity positive controls ([…] aflatoxin B1), vehicle controls (0.5% DMSO), and total lysis controls (0.5% DMSO). Cell morphology images were taken using an Essen IncuCyte FLR automated microscope, with six 96-well plates imaged in about 24 minutes. Images were captured and exported and JPEG files. Spent culture media was transfered to black-well plates for the LDH assay, and remaining media was sorted at -80 C for later use. Cells were treated with RLT buffer and frozen until shipped for gene expression analysis. Total RNA was isolated from the cell suspension in 75 uL of Buffer RLT (Qiagen, Germantown, MD 20874) by Quintiles/Expression Analysis (Durham, NC) using a custom isolation procedure. Total RNA from each plate well was transferred to a preamplification plate. Fluidigm's 96.96 Dynamic ArrayTM (Fluidigm, Amsterdam, the Netherlands) technology was used for gene expression analyses by quantitative reverse transcription polymerase chain reaction (qRT-PCR, performed by Quintiles/Expression Analysis, Durham, NC)89. Standard TaqManTM Assays (Applied Biosystems/ThermoFisher Scientific, Foster City, CA) were used to assess the expression of 93 genes selected based on their selectivity and sensitivity to important hepatic receptors known to be modulated by environmental chemicals; importance in human hepatocyte functionality; and hepatotoxicity. […]
Consider `CC[C@H](C)[C@H]1O[C@]2(C=C[C@@H]1C)C[C@@H]1C[C@@H](C/C=C(\C)[C@@H](O[C@H]3C[C@H](OC)[C@@H](O[C@H]4C[C@H](OC)[C@@H](O)[C@H](C)O4)[C@H](C)O3)[C@@H](C)/C=C/C=C3\CO[C@@H]4[C@H](O)C(C)=C[C@@H](C(=O)O1)[C@]34O)O2` (tested in a mixture with another compound), for which the outcome was inactive.
Turning to `N#Cc1c(Cl)c(Cl)c(Cl)c(C#N)c1Cl`, the call was inactive.
On to `CCC(C)(C)C(=O)OC1=C(c2ccc(Cl)cc2Cl)C(=O)OC12CCCCC2`, for which the outcome was inactive.
On the same count and under the same terms, the value for `CCOCN(C(=O)CCl)c1c(C)cccc1CC` was “inactive”; that for `COP(=S)(OC)Oc1ccc([N+](=O)[O-])cc1` was “inactive”.
On to `Cc1[nH]c(=O)n(C(C)(C)C)c(=O)c1Cl`, for which the call was inactive.
Still for that read-out and setting: for `CNC(=O)/C=C(\C)OP(=O)(OC)OC` the value was “inactive”; for `O=S1OCC2C(CO1)C1(Cl)C(Cl)=C(Cl)C2(Cl)C1(Cl)Cl` (stereo not given), “inactive”.
In the case of `N#CN`, the compound was called inactive.
In the case of `Oc1cc(Cl)ccc1Oc1ccc(Cl)cc1Cl`, the compound was called inactive.
Consider `O=C(NC(=O)c1c(F)cccc1F)Nc1ccc(OC(F)(F)C(F)OC(F)(F)F)c(Cl)c1` (stereo not given), for which the result was inactive.
Turning to `O=C(O)C(F)(F)C(F)(F)C(F)(F)C(F)(F)C(F)(F)C(F)(F)C(F)(F)F`, the AC50 was 12.1 µM (active) and the outcome was inactive.
Regarding `CC(C)N(C(=O)COc1nnc(C(F)(F)F)s1)c1ccc(F)cc1`, the call was inactive.
For the compound `O=[N+]([O-])/N=C1\NCCN1Cc1ccc(Cl)nc1`, the compound was classed as inactive.
`CCC(C)(NC(=O)c1cc(Cl)c(C)c(Cl)c1)C(=O)CCl` (stereo not given): the result was inactive.
`O=C1c2ccccc2C(=O)N1SC(Cl)(Cl)Cl`: the result was inactive.
For the compound `Oc1ccc(Cl)cc1Cc1ccccc1`, the outcome was inactive and the AC50 is 50.5 µM (active).
Take `CNC(=O)Oc1cccc(N=CN(C)C)c1`: the outcome was inactive.
Turning to `CCc1ccc(C(=O)NN(C(=O)c2cc(C)cc(C)c2)C(C)(C)C)cc1`, the AC50 was 50 µM (active).
For `ClC1C(Cl)C(Cl)C(Cl)C(Cl)C1Cl` (stereo not given), the compound was classed as inactive.
For the compound `O=[N+]([O-])c1c(Cl)c(Cl)c(Cl)c(Cl)c1Cl`, the outcome was inactive.
Regarding `O=S(=O)(O)C(F)(F)C(F)(F)C(F)(F)C(F)(F)C(F)(F)C(F)(F)C(F)(F)C(F)(F)F`, the compound was called inactive; the AC50 is 50 µM (active) and 7.35 µM (active).
Consider `O=C(O)CCCOc1ccc(Cl)cc1Cl`, for which the outcome was inactive.
Take `COc1nn(CSP(=S)(OC)OC)c(=O)s1`: the result was inactive.
Consider `CCOC1Oc2ccc(OS(C)(=O)=O)cc2C1(C)C` (stereo not given), for which the outcome was inactive.
Turning to `CCN(CC)C(=O)SCc1ccc(Cl)cc1`, the compound was called inactive.
As for `CC1(C)C(C=C(Cl)Cl)C1C(=O)OC(C#N)c1ccc(F)c(Oc2ccccc2)c1` (stereo not given), the compound was classed as inactive.
Regarding `C#CCN1C(=O)COc2cc(F)c(N3C(=O)C4=C(CCCC4)C3=O)cc21`, the concentration at half-maximal activity (AC50) is 12 µM (active).
Turning to `CC(C)(C)C(O)C(Oc1ccc(Cl)cc1)n1cncn1` (stereo not given), the compound was called inactive.
On to `CNC(=O)CSP(=S)(OC)OC`, for which the result was inactive.
Still for that read-out and setting: the value for `C[C@H]1[C@H](c2ccc(Cl)cc2)SC(=O)N1C(=O)NC1CCCCC1` was “inactive”.
On to `CCC(C)Nc1c([N+](=O)[O-])cc(C(C)(C)C)cc1[N+](=O)[O-]` (stereo not given), for which the compound was classed as inactive.
In the case of `COP(=O)(OC)OC=C(Cl)Cl`, the result was inactive.
For `CN1CSC(=S)N(C)C1`, the compound was called inactive.
As to `CC(C)(C)C(O)/C(=C\c1ccc(Cl)cc1Cl)n1cncn1` (stereo not given), the AC50 was 33.8 µM (active).
As to `O=C(O)COc1ccc(Cl)cc1Cl`, the compound was called inactive.
The same measure, in the same setting: for `COP(=S)(OC)Oc1ccc(SC)c(C)c1` the value was “inactive”.

These data come from PubChem BioAssay (EPA / NIEHS).
